The text below walks through data of PubChem BioAssay.

Structures are written as SMILES. Calls of active or inactive are those of the source.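 How the source made its calls, unless noted: active means hit in primary screen, with calcium signal over 5 SD above buffer well mean in both duplicates; inactive means the rest.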

One assay in a line: nonspecific calcium rise without TRPC4 – cell-based, HEK293 mu-opioid receptor line, counter-screen for TRPC4 activator project, confirmation (AID 449723).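 Further: counter screen cells carry the mu-opioid receptor alone and lack TRPC4.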 The conditions noted are these: HEK293 mu-opioid cells, Fluo-4 calcium fluorescence, at 10 µM. In general terms: A counterscreen serves to expose hits that act by an unwanted route or on another target.
Consider `CN(CCCNC(=O)CCCOc1cc(=O)n(C)c2ccccc12)Cc1ccccc1`, for which the outcome was inactive.
The same measure, in the same setting: for `CCOc1ccccc1C(=O)NCCc1cnc[nH]1` the value was “inactive”.
On to `Cc1ccccc1-n1c(=O)c2c(n3cnnc13)-c1ccccc1CC21CCCCC1`, for which the result was inactive.
On the same count and under the same terms, as for `CN(C)S(=O)(=O)N1CCC(CCCC2CCN(S(=O)(=O)N(C)C)CC2)CC1`, the entry is “inactive”; as for `O=C(Nc1ccnn1C1CCN(Cc2cc3ccccc3[nH]2)CC1)C1CCOC1` (stereo not drawn), “inactive”.
Same read-out and setting: for `C=CCOc1ccc(CN(C)Cc2nc3cc(C(F)(F)F)ccc3c(=O)[nH]2)cc1` the value was “inactive”; for `Cc1ccc(C(=O)C[n+]2cccc3cc(C)ccc32)cc1`, “inactive”.
For the molecule `CN(C)CCCN(C(=O)CCc1ccccc1)c1nc2ccc(F)cc2s1`, the outcome was inactive.
Still for that read-out and setting: as for `CC(=O)n1cc([C@@H]2C=C(C(=O)NCc3ccccc3)O[C@H](OCc3ccc(CO)cc3)C2)c2ccccc21`, the entry is “inactive”; as for `O=C(O)CCCN1C(=O)/C(=C\c2ccc(-c3nc4ccccc4s3)o2)SC1=S`, “inactive”.
The same measure, in the same setting: for `CCOCCCn1c(=S)[nH]c2cc(C(=O)NCCCN(CC)CC)ccc2c1=O` the value was “inactive”; for `O=C(NCc1ccccc1)c1ccc(S(=O)(=O)Nc2cccc(C(F)(F)F)c2)cc1`, “inactive”; for `CCOC(=O)C1CCCN(C(=O)CCCn2nnnc2CN2CCOCC2)C1` (stereo not drawn), “inactive”.
On the same count and under the same terms, for `COc1cc(OC)c2c(-c3ccccc3)cc(=O)oc2c1C(CCN1CCCCC1)c1ccc(N(C)C)cc1` (stereo not drawn) the value was “inactive”; for `CCCCCCCCCC[n+]1cccc2c3ccccc3ccc21`, “inactive”.
Turning to `CC(C)NS(=O)(=O)c1ccc(NC(=O)C(C)Oc2ccc(C(=O)c3ccccc3)cc2)cc1` (stereo not drawn), the result was inactive.
On the same count and under the same terms, as for `Cc1ccc(C(=O)NNC(=O)C2CSC3(C)CCC(=O)N23)cc1` (stereo not drawn), the entry is “inactive”.
Take `CCCc1nc2oc3c(NCCCN(C)C)ncnc3c2c2c1CCCC2`: the result was inactive.
For the molecule `CCc1nc2ccccc2n1Cc1ccccc1F`, the outcome was inactive.
The same measure, in the same setting: as for `O=C(Cc1ccccc1)Nc1cccc(NC(=O)c2cccs2)c1`, the entry is “inactive”; as for `CCCCN(CC)CCCNC(=O)c1cc2cc3ccc(C)cc3nc2o1`, “inactive”.
Still for that read-out and setting: as for `O=C1C=CC(=O)N1CCNc1ncc(C(F)(F)F)cc1Cl`, the entry is “inactive”.
On the same count and under the same terms, for `Cc1cc(NC(=O)CSCC(=O)Nc2ccc(Cl)c(C(F)(F)F)c2)no1` the value was “inactive”; for `Cc1ccc2c(c1)C1CN(C)CCC1N2C(=S)NC(=O)c1ccc(Br)cc1` (stereo not drawn), “inactive”.
For the molecule `CCc1nc2ccccc2n1Cc1ccc(F)cc1`, the outcome was inactive.
On the same count and under the same terms, for `CCN(CC)CCSc1nnc2c3ccccc3n(Cc3ccccc3)c2n1` the value was “inactive”; for `CCN1C2=NCCCN2c2cc(C)c(C)cc21`, “inactive”; for `Cc1cc(C)c2c(=O)n(CC(=O)Nc3cccc(Cl)c3C)sc2n1`, “inactive”.
The same measure, in the same setting: for `COc1cc(C2(c3ccc(O)c(OC)c3)C(=O)Nc3c(C)cc(Br)cc32)ccc1O` the value was “inactive”.
Still for that read-out and setting: for `COc1ccc(CC2(CO)CCN(C/C=C/c3ccccc3OC)CC2)cc1` the value was “inactive”; for `Cc1nn(-c2cc(C(F)(F)F)ccc2Cl)c2nc(C(Cl)(Cl)Cl)[nH]c(=O)c12`, “inactive”.
As for `Cc1ccc(C(=O)O)cc1N=Cc1cc(Br)cc(Br)c1O`, the outcome was inactive.
`CCOc1ccc(N=CNc2ccc(OCC)cc2)cc1`: the result was inactive.
Same read-out and setting: as for `CCN(CC)c1ncnc2sc3c(c12)CCC3`, the entry is “inactive”; as for `COc1ccc(NS(=O)(=O)c2ccc3ccccc3c2)c2ncccc12`, “inactive”; as for `CCN1CCN(CCC(=O)Nc2ccccc2OC)CC1`, “inactive”.
Still for that read-out and setting: for `COc1cc(NC(=O)CSc2ncnc3sc4c(c23)CCC(C)C4)c(C(=O)O)cc1OC` (stereo not drawn) the value was “inactive”; for `Cc1[nH]nc(-c2ccc(O)cc2O)c1-c1nc2ccccc2s1`, “inactive”; for `CC1CCC2C(C1)c1sc(=O)[nH]c1SC2(C)C` (stereo not drawn), “inactive”.

The nature of another assay: nonspecific potentiation of DAMGO calcium response – cell-based, HEK293 mu-opioid receptor line, counter-screen for TRPC4 allosteric potentiator project, confirmation (AID 449724;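 active means calcium signal rise more than 3 SD above the low-dose agonist control mean, in both duplicate plates and the primary screen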;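 further: HEK293 cells carrying mu-opioid receptor only with no TRPC4 channel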). The conditions noted are these: HEK293 mu-opioid receptor cells, Fluo-4 calcium flux, at 10 µM, compound added before EC20 DAMGO stimulus.
Take `CN(CCCNC(=O)CCCOc1cc(=O)n(C)c2ccccc12)Cc1ccccc1`: the outcome was inactive.
Take `CCOc1ccccc1C(=O)NCCc1cnc[nH]1`: the result was inactive.
For `Cc1ccccc1-n1c(=O)c2c(n3cnnc13)-c1ccccc1CC21CCCCC1`, the result was inactive.
Still for that read-out and setting: as for `CN(C)S(=O)(=O)N1CCC(CCCC2CCN(S(=O)(=O)N(C)C)CC2)CC1`, the entry is “inactive”; as for `O=C(Nc1ccnn1C1CCN(Cc2cc3ccccc3[nH]2)CC1)C1CCOC1` (stereo not drawn), “inactive”; as for `C=CCOc1ccc(CN(C)Cc2nc3cc(C(F)(F)F)ccc3c(=O)[nH]2)cc1`, “inactive”.
Still for that read-out and setting: for `Cc1ccc(C(=O)C[n+]2cccc3cc(C)ccc32)cc1` the value was “inactive”; for `CN(C)CCCN(C(=O)CCc1ccccc1)c1nc2ccc(F)cc2s1`, “inactive”.
Still for that read-out and setting: as for `CC(=O)n1cc([C@@H]2C=C(C(=O)NCc3ccccc3)O[C@H](OCc3ccc(CO)cc3)C2)c2ccccc21`, the entry is “inactive”; as for `O=C(O)CCCN1C(=O)/C(=C\c2ccc(-c3nc4ccccc4s3)o2)SC1=S`, “inactive”.
On to `CCOCCCn1c(=S)[nH]c2cc(C(=O)NCCCN(CC)CC)ccc2c1=O`, for which the result was inactive.
Same read-out and setting: for `O=C(NCc1ccccc1)c1ccc(S(=O)(=O)Nc2cccc(C(F)(F)F)c2)cc1` the value was “inactive”.
Turning to `CCOC(=O)C1CCCN(C(=O)CCCn2nnnc2CN2CCOCC2)C1` (stereo not drawn), the result was inactive.
On the same count and under the same terms, as for `COc1cc(OC)c2c(-c3ccccc3)cc(=O)oc2c1C(CCN1CCCCC1)c1ccc(N(C)C)cc1` (stereo not drawn), the entry is “inactive”; as for `CCCCCCCCCC[n+]1cccc2c3ccccc3ccc21`, “inactive”.
The same measure, in the same setting: as for `CC(C)NS(=O)(=O)c1ccc(NC(=O)C(C)Oc2ccc(C(=O)c3ccccc3)cc2)cc1` (stereo not drawn), the entry is “inactive”; as for `Cc1ccc(C(=O)NNC(=O)C2CSC3(C)CCC(=O)N23)cc1` (stereo not drawn), “inactive”.
Same read-out and setting: as for `CCCc1nc2oc3c(NCCCN(C)C)ncnc3c2c2c1CCCC2`, the entry is “inactive”.
Take `CCc1nc2ccccc2n1Cc1ccccc1F`: the result was inactive.
On the same count and under the same terms, for `O=C(Cc1ccccc1)Nc1cccc(NC(=O)c2cccs2)c1` the value was “inactive”.
The same measure, in the same setting: for `CCCCN(CC)CCCNC(=O)c1cc2cc3ccc(C)cc3nc2o1` the value was “inactive”; for `O=C1C=CC(=O)N1CCNc1ncc(C(F)(F)F)cc1Cl`, “inactive”; for `Cc1cc(NC(=O)CSCC(=O)Nc2ccc(Cl)c(C(F)(F)F)c2)no1`, “inactive”.
On the same count and under the same terms, as for `Cc1ccc2c(c1)C1CN(C)CCC1N2C(=S)NC(=O)c1ccc(Br)cc1` (stereo not drawn), the entry is “inactive”; as for `CCc1nc2ccccc2n1Cc1ccc(F)cc1`, “inactive”.
Turning to `CCN(CC)CCSc1nnc2c3ccccc3n(Cc3ccccc3)c2n1`, the outcome was inactive.
For `CCN1C2=NCCCN2c2cc(C)c(C)cc21`, the outcome was inactive.
Turning to `Cc1cc(C)c2c(=O)n(CC(=O)Nc3cccc(Cl)c3C)sc2n1`, the result was inactive.
Same read-out and setting: for `COc1cc(C2(c3ccc(O)c(OC)c3)C(=O)Nc3c(C)cc(Br)cc32)ccc1O` the value was “inactive”.
On the same count and under the same terms, for `COc1ccc(CC2(CO)CCN(C/C=C/c3ccccc3OC)CC2)cc1` the value was “inactive”.
Still for that read-out and setting: for `Cc1nn(-c2cc(C(F)(F)F)ccc2Cl)c2nc(C(Cl)(Cl)Cl)[nH]c(=O)c12` the value was “inactive”; for `Cc1ccc(C(=O)O)cc1N=Cc1cc(Br)cc(Br)c1O`, “inactive”.
In the case of `CCOc1ccc(N=CNc2ccc(OCC)cc2)cc1`, the result was inactive.
On the same count and under the same terms, as for `CCN(CC)c1ncnc2sc3c(c12)CCC3`, the entry is “inactive”; as for `COc1ccc(NS(=O)(=O)c2ccc3ccccc3c2)c2ncccc12`, “inactive”; as for `CCN1CCN(CCC(=O)Nc2ccccc2OC)CC1`, “inactive”.
Still for that read-out and setting: as for `COc1cc(NC(=O)CSc2ncnc3sc4c(c23)CCC(C)C4)c(C(=O)O)cc1OC` (stereo not drawn), the entry is “inactive”; as for `Cc1[nH]nc(-c2ccc(O)cc2O)c1-c1nc2ccccc2s1`, “inactive”.
The same measure, in the same setting: for `CC1CCC2C(C1)c1sc(=O)[nH]c1SC2(C)C` (stereo not drawn) the value was “inactive”.
